A number with no mark means an inactive call. The source made the active and inactive calls.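 The calls were made as follows: active = fitted half-maximal concentration AC50 at or below ten times the highest valid tested dose, with signal falling as DNA is displaced (actives reach about 34 µM in these data); inconclusive = flat fit at moderate signal loss, or poor fit quality; inactive = the rest, including signal rising instead of falling.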
assay: DNA intercalators displacing acridine orange, dose response, artefact control for KSHV LANA DNA-binding inhibitor project, biochemical, fluorescence polarization, cherry-picked samples, set 2 (AID 504727); conditions: AC50: Acridine orange-DNA displacement; series mostly up to 35 µM; activity change, negative = DNA displacement: at the top concentration;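 as to activity change, negative = DNA displacement: 0% = median of neutral control wells and -100% = mitoxantrone positive control wells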

| SMILES | AC50 | activity change, negative = DNA displacement [%] |
| --- | --- | --- |
| CC1=NCCc2c1[nH]c1cc(O)ccc21 | 3.74 µM (active) |  |
| O=C(O)c1cccc2c1NC(C(=O)O)C1CC(Sc3ccccc3[N+](=O)[O-])C(Cl)C21 (centres undefined) |  | 5.91 |
| CN1CCN(c2ccc([N+](=O)[O-])c3no[n+]([O-])c23)CC1 | 29.2 µM (active) |  |
| Cc1cc(/C=C2\C(=O)NC(=O)N(Cc3ccccc3)C2=O)c(C)n1-c1ccc(Cl)c(C(=O)O)c1 |  | 4.37 |
| O=c1c2ccccc2nc(/C=C\c2ccccc2[N+](=O)[O-])n1-c1ccccc1O |  | 5.85 |
| CCOC(=O)C1CCCN(c2ccc([N+](=O)[O-])c3nonc23)C1 (centres undefined) | 3.67 µM (active) |  |
| COC(=O)C1=C(c2ccc(OC(F)(F)F)cc2)C[C@@H]2CC[C@H]1N2C(=O)NC1CCCCC1 |  | 6.88 |
| N/C(=N\N=C/c1ccc(-c2ccc(O)c(C(=O)O)c2)o1)N[N+](=O)[O-] |  | 2.31 |
| COc1ccc(OC)c(N2C(=O)NC(=O)/C(=C\c3ccc([N+](=O)[O-])s3)C2=O)c1 |  | 4.68 |
| CCCCc1ccc(C(=O)O)nc1 |  | 2.8 |
| CCN(CC)C(=O)c1ccc2c(c1)C1C=CCC1C(C(=O)O)N2 (centres undefined) |  | 6.31 |
| COCCNC(=O)Cn1cc(/C=C2\C(=O)NC(=O)N(c3cccc(C)c3C)C2=O)c2ccccc21 | 20.4 µM (active) |  |
| CC(OC(=O)c1cn(C)c2ccccc12)C(=O)N1CCCC1 (centres undefined) |  | 6.83 |
| CN(C)C1C(=O)C(C(N)=O)=C(O)C2(O)C(=O)C3=C(O)c4c(O)cccc4C(C)(O)C3C(O)C12 (centres undefined) |  | 1.49 |
| O=[N+]([O-])c1ccc(N2CCCCCC2)c2nonc12 | 13.7 µM (active) |  |
| CCOC(=O)c1c(/N=C/c2c(O)n(-c3cccc(C)c3)c(=O)[nH]c2=O)sc2c1CCCC2 |  | 4.56 |
| CCn1c(O)c(N=Nc2cccc(S(=O)(=O)N3CCOCC3)c2)c(=O)n(CC)c1=S |  | -0.935 |
| Cc1cc(OCC(=O)OC(C)(C)C)c2c3c(c(=O)oc2c1)CCC3 |  | 2.45 |
| Cc1cc(=O)oc2cc(OCC(=O)N3CCN(Cc4ccc5c(c4)OCO5)CC3)ccc12 |  | -0.682 |
| O=c1[nH]c(=O)n(C2CCCCC2)c(O)c1C=Nc1ccc(N2CCOCC2)cc1 |  | 2.56 |
| Nc1ccc2nonc2c1[N+](=O)[O-] | 8.02 µM (active) |  |
| CC(C)CC(=O)Nc1ccc(S(=O)(=O)N2CC3CC(C2)c2cccc(=O)n2C3)cc1 (centres undefined) |  | -1.57 |
| Nc1ccc2ccc3cccc[n+]3c2c1 | 1.87 µM (active) |  |
| CC(Cc1ccccc1)NC(=O)NC(C)Cc1ccccc1 (centres undefined) |  | -2.07 |

From PubChem BioAssay AID504727 (Broad Institute, 2011)
